Assay results: the supplement of paper PMC6555819

System: PPARg:RXRa 30nM:10nM, anti-RXR (NR concentration 30 nM, RXRa partner concentration 10 nM)
Experiment: PBM binding z-score (relative to random genomic background probes); higher = stronger binding; sequences stand for … in GC…GCGATTGACAGCGTAGAATGAAGG
Procedure, shortened: (§1)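 Custom Agilent 4×180K protein-binding microarrays carried double-stranded probes, each with a 34-nt variable region. These regions held direct-repeat seeds, single-nucleotide variants, half-site ablations and random human genomic background sequences. Ligand-free nuclear receptor dimers were incubated on the arrays for 1 h, antibodies against each partner (one per run) detected binding, and scanned fluorescence was regression-normalized. Binding z-scores take the random background probes as reference.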

Sequence	PBM binding z-score
TCAGACAGGTGAAGCTAACTCAGGTACGCAGTCG	3.44
TAGCCTTGGTCATGCGGGCCAGTATAGTGTCGGC	-0.886
GTACCAAGGTGAATAGGTCGTTAATGAGTAGGCG	0.588
GCTTGTAGATCAACGTTAAGAAAGACTAAGCTAA	-0.364
TCTTGTAGATCAAAGGGTAAGAAAGCCGAAGCCT	5.35
GCTGATAGGTCAACTGATGGTCAGCTAAAGCTCG	1.34
CATACAGGGTCAGCTAGGGCAGAGTAGGGACGGC	0.549
AGTCAAAGTTCAGGACGATGTAACGTAAAGCACG	1.92
TCTAGTTGGTCACGGTGGTCACACACGACGGGTA	3.17
CCGACTGGGGCAAGGTTGCCATAACGCACAGCCA	0.553
CCTAGCGGGCCAGGGTCACTCAAGCATTTCGCTT	-0.704
AGAATGAGGTTGTACGTAGATCAGGGAAGAAAGT	0.21
AGAATGAGGTTATACGTACATCAGGGAAGAAAGT	0.777
TGGAGTAGGTTAGGGGCATTCAGAATGGCGTCGA	1.46
CCTACTGGGCCATTCAGAGGCCATTGATCATATG	-0.265
ATATGTAGGTTACGGGTCATTCAGGTTGGTTCGC	6.67
TCGAGTAGGTTAGGGGTATTCAGAATGGCGTCGA	2.28
CCTAGTTCGTCAAGGTCACACACGCTATAGGTAC	0.804
TCTTTTAGTTGATTAGGGCAACCGAAACAGCGGA	4.27
GCTAGCAGGGCATTTGGGTCACTCAATGACGGGC	-0.197

Sequence	PBM binding z-score
TGAATGAGGTTATAAGATCGGGGAACGTTGCAAA	0.637
CGTCCCAGGTCAGAGAGGTCAGTGAATGCCGAGT	0.0256
CAAACTAGGGCAAAGGTCAAAGTCGAGCCAACCA	12.2
CGAACTAGGTCATTGACGGGACAGTGAATAGTAA	3.39
TCTTGTAGATCAACAGGCGGTTAAGAAAGATCGA	2.44
ACTATTAGGTGACTTAGGGCAACCGATACGACGC	0.448
TCTGCTACGTCAGTTGGTCAGCTAACGAGCTGCC	1.01
CTCGAAAGGTCGTGCTCAAGTGAGTATACCAAAC	0.732
TAGCCTAGGTCATTCAGGGGCCAGGATAGAAAGC	0.232
CCTCGGAGGACAACAGGAGGTGAGAGCTGCCAGA	-0.83
ACAGACAGGTGAGTGAAGGTAATTCAGCTGGACG	-0.212
CTACCAAGGTGAACAAGCTCGTTGATTACTATTC	-0.0799
TAGCCTAGGTAATGCGGGCCAGTATAGTGTCGGC	-0.676
CCTCGGAGGACAAAAGGAGGTCAGAGCTGCCAGA	-0.33
GCTTGTAGAGCAAGGTTAAGAAAGACTAAGCTAA	0.817
TCATATAGGTAAAAGGAGAAAGTCGGTGTGGTAA	4.87
TCTAGCAGGCCAGAGGTTCACTCAAGAGGTACGG	2.15
TCGAGTAGGTTCGGGGCATTCAGAATGGCGTCGA	0.452
TCTATTAGTTGATTAGGGCAACCTAAACAGCGGA	3.39
ATACCAAAGTGATCGTGAGGTCGTTGATACTAAC	0.0966

System: PPARg:RXRa 90nM:30nM, anti-RXR (NR concentration 90 nM, RXRa partner concentration 30 nM)
Experiment: as above
Procedure, shortened: as §1

Sequence	PBM binding z-score
TCAGACAGGTGAAGCTAACTCAGGTACGCAGTCG	2.75
TAGCCTTGGTCATGCGGGCCAGTATAGTGTCGGC	-0.995
GTACCAAGGTGAATAGGTCGTTAATGAGTAGGCG	1.07
GCTTGTAGATCAACGTTAAGAAAGACTAAGCTAA	-0.214
TCTTGTAGATCAAAGGGTAAGAAAGCCGAAGCCT	6.1
GCTGATAGGTCAACTGATGGTCAGCTAAAGCTCG	2.96
CATACAGGGTCAGCTAGGGCAGAGTAGGGACGGC	1.75
AGTCAAAGTTCAGGACGATGTAACGTAAAGCACG	3.68
TCTAGTTGGTCACGGTGGTCACACACGACGGGTA	2.47
CCGACTGGGGCAAGGTTGCCATAACGCACAGCCA	2.2
CCTAGCGGGCCAGGGTCACTCAAGCATTTCGCTT	0.334
AGAATGAGGTTGTACGTAGATCAGGGAAGAAAGT	0.207
AGAATGAGGTTATACGTACATCAGGGAAGAAAGT	1.66
TGGAGTAGGTTAGGGGCATTCAGAATGGCGTCGA	2.46
CCTACTGGGCCATTCAGAGGCCATTGATCATATG	0.287
ATATGTAGGTTACGGGTCATTCAGGTTGGTTCGC	8.55
TCGAGTAGGTTAGGGGTATTCAGAATGGCGTCGA	2.99
CCTAGTTCGTCAAGGTCACACACGCTATAGGTAC	2.23
TCTTTTAGTTGATTAGGGCAACCGAAACAGCGGA	3.34
GCTAGCAGGGCATTTGGGTCACTCAATGACGGGC	0.478

Sequence	PBM binding z-score
TGAATGAGGTTATAAGATCGGGGAACGTTGCAAA	1.13
CGTCCCAGGTCAGAGAGGTCAGTGAATGCCGAGT	1.76
CAAACTAGGGCAAAGGTCAAAGTCGAGCCAACCA	12.5
CGAACTAGGTCATTGACGGGACAGTGAATAGTAA	5.82
TCTTGTAGATCAACAGGCGGTTAAGAAAGATCGA	1.81
ACTATTAGGTGACTTAGGGCAACCGATACGACGC	0.872
TCTGCTACGTCAGTTGGTCAGCTAACGAGCTGCC	0.437
CTCGAAAGGTCGTGCTCAAGTGAGTATACCAAAC	2.35
TAGCCTAGGTCATTCAGGGGCCAGGATAGAAAGC	1.26
CCTCGGAGGACAACAGGAGGTGAGAGCTGCCAGA	-0.93
ACAGACAGGTGAGTGAAGGTAATTCAGCTGGACG	-0.193
CTACCAAGGTGAACAAGCTCGTTGATTACTATTC	0.167
TAGCCTAGGTAATGCGGGCCAGTATAGTGTCGGC	-0.655
CCTCGGAGGACAAAAGGAGGTCAGAGCTGCCAGA	0.651
GCTTGTAGAGCAAGGTTAAGAAAGACTAAGCTAA	2.03
TCATATAGGTAAAAGGAGAAAGTCGGTGTGGTAA	5.01
TCTAGCAGGCCAGAGGTTCACTCAAGAGGTACGG	2.98
TCGAGTAGGTTCGGGGCATTCAGAATGGCGTCGA	0.234
TCTATTAGTTGATTAGGGCAACCTAAACAGCGGA	2.86
ATACCAAAGTGATCGTGAGGTCGTTGATACTAAC	-0.173
